PubChem BioAssay (NCI)
The panel holds about 83,000 compounds, 20% with a hit somewhere; the sample as a whole holds those more often.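 48-hour exposure, single concentration, 96-well plates; percent growth endpoint where 0 means no net growth. Active: below 10.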 A number with no mark means an inactive call. Calls of active or inactive are those of the source.

Experiments:
Experiment in all cases: NCI-60 one-dose screen, 48 h (100 = growth as untreated, 0 = no growth, -100 = all killed)
Conditions in all cases: 10 µM unless noted
SK-MEL-2 melanoma = tested on: SK-MEL-2 melanoma
EKVX NSCLC = tested on: EKVX NSCLC
SN12C renal = tested on: SN12C renal
UO-31 renal = tested on: UO-31 renal
TK-10 renal = tested on: TK-10 renal
ACHN renal = tested on: ACHN renal
A498 renal = tested on: A498 renal
CCRF-CEM leukemia = tested on: CCRF-CEM leukemia
MOLT-4 leukemia = tested on: MOLT-4 leukemia
SR leukemia = tested on: SR leukemia
RPMI-8226 leukemia = tested on: RPMI-8226 leukemia
OVCAR-8 ovarian = tested on: OVCAR-8 ovarian
OVCAR-5 ovarian = tested on: OVCAR-5 ovarian
OVCAR-4 ovarian = tested on: OVCAR-4 ovarian
SK-OV-3 ovarian = tested on: SK-OV-3 ovarian
IGROV1 ovarian = tested on: IGROV1 ovarian
OVCAR-3 ovarian = tested on: OVCAR-3 ovarian
HS 578T breast = tested on: HS 578T breast
NCI/ADR-RES ovarian = tested on: NCI/ADR-RES ovarian
T-47D breast = tested on: T-47D breast

Row | Structure (SMILES) | growth (SK-MEL-2 melanoma) | growth (EKVX NSCLC) | growth (SN12C renal) | growth (UO-31 renal) | growth (TK-10 renal) | growth (ACHN renal) | growth (A498 renal) | growth (CCRF-CEM leukemia) | growth (MOLT-4 leukemia) | growth (SR leukemia) | growth (RPMI-8226 leukemia) | growth (OVCAR-8 ovarian) | growth (OVCAR-5 ovarian) | growth (OVCAR-4 ovarian) | growth (SK-OV-3 ovarian) | growth (IGROV1 ovarian) | growth (OVCAR-3 ovarian) | growth (HS 578T breast) | growth (NCI/ADR-RES ovarian) | growth (T-47D breast)
1 | COCCOCCOCc1n(Cc2ccc3ccccc3c2)c2ccccc2[n+]1Cc1ccc2ccccc2c1 | -18.8% (active) | 47.4% | 11.7% | 81.9% | 3.33% (active) | 93.9% | 12% | 12% | 4% (active) | -39.5% (active) | -6.22% (active) | 9.98% (active) | 21.4% | 17% | 2.88% (active) | -7.12% (active) | 7.16% (active) | 39.9% | 105% | -3.39% (active)
2 | C#C[C@@]1(O)[C@@H](CO)O[C@@H](n2cc(I)c3c(N)ncnc32)[C@@H]1O | -27.6% (active) | -19.2% (active) | 6.87% (active) | -14.8% (active) | 23.4% | 5.08% (active) | -86.5% (active) | 6.77% (active) | -18.8% (active) | -1.14% (active) | 5.83% (active) | -19.4% (active) | 20.6% | 20.4% | -28.3% (active) | -34.9% (active) | -17.8% (active) | -15.5% (active) | -4.5% (active) | -21.1% (active)
3 | Cn1nc(C(F)(F)F)c(-c2cc(C(F)(F)F)cc(C(F)(F)F)c2)c1-c1ccc(OCc2ccc(Cl)cc2)cc1O | -34% (active) | 7.7% (active) | 7.93% (active) | -1.27% (active) | 9.29% (active) | 7.22% (active) | -26.9% (active) | 6.82% (active) | -11.7% (active) | -4.24% (active) | -14.5% (active) | 8.36% (active) | 29.1% | 20.7% | -13.5% (active) | 31.4% | 7.02% (active) | 4.39% (active) | 1.98% (active) | -11.6% (active)
4 | N#Cc1ccc(C2C3=C(CCCC3=O)OC3=C2C(=O)c2ccccc2C3=O)cc1 (stereo unspecified) | 43.7% | 63.1% | 12.6% | 85.8% | 99.7% | 66.7% | 109% | 15.8% | -6.58% (active) | 60.9% | 54.7% | 1.88% (active) | 126% | -2.83% (active) | 97.7% | 40% | -1.75% (active) | 90.8% | 6.19% (active) | 3.02% (active)
5 | NC[C@@H]1CCN(c2cc3c(cc2F)c(=O)n(N)c(=O)n3Cc2ccc(-c3ccccc3)cc2)C1 | 94.4% | 85.3% | 87.3% | 69.7% | 94.7% | 95.3% | 90.3% | 55.4% | 50.4% | -26.7% (active) | 65.2% | 96.3% | 111% | 97.4% | 84.6% | 91.9% | 96.4% | 82.9% | 95.5% | 89%
6 | C=C1C(=O)O[C@H]2[C@H]1CC/C(COC(=O)c1c[nH]c3ccccc13)=C\CC[C@@]1(C)O[C@@H]21 | -41.3% (active) | -73.3% (active) | -46.5% (active) | -97.6% (active) | -87% (active) | -77.8% (active) | -96.3% (active) | -0.836% (active) | -1.78% (active) | -9.87% (active) | -27.4% (active) | 5% (active) | -25.3% (active) | -90.6% (active) | 68.9% | -56.2% (active) | -94.2% (active) | 3.21% (active) | -4.86% (active) | -49.2% (active)
7 | O=C(Nc1ccc2ncnc(Nc3ccc(F)c(Cl)c3)c2c1)c1ccccc1 | 87.5% | 61.2% | 71.2% | 63.3% | 36.8% | 37% | 67.6% | 98.6% | 63.4% | 66.7% | 66.9% | 79.1% | 83.9% | -39.8% (active) | 45.1% | 28.5% | 32.5% | 82.8% | 65.9% | 45.3%
8 | C[C@@H]1C(=O)[C@@H]2C[C@@H](O)[C@@H](O)C[C@]2(C)[C@H]2CC[C@@]3(C)C(=C12)CC[C@@H]3[C@@](C)(O)[C@H](O)CCC(C)(C)O | 108% | 113% | 104% | 89% | 95.9% | 117% | 67.2% | 89.5% | 87.3% | 97.4% | 105% | 94.7% | 112% | 114% | 103% | 113% | 102% | 99.3% | 110% | 95.5%
9 | CCc1n(Cc2ccc3ccccc3c2)c2ccccc2[n+]1Cc1ccc2ccccc2c1 | 71.6% | 76.7% | 65.2% | 87.2% | 75.5% | 96.5% | 87.6% | 63.5% |  | 28.4% | 13.5% | 55.1% | 75.7% | 18.3% | 83% | 45.8% | 34.3% | 82.7% | 105% | 25.4%
10 | COc1ccc2oc(=O)cc(-c3c(C#N)c(N)n4nc(N)c(C#N)c4c3C#N)c2c1 | 91.7% | 100% | 103% | 94.4% | 90.4% | 101% | 113% | 106% | 86% | 115% | 110% | 111% | 96.8% | 111% | 93.2% |  | 91.9% | 104% | 104% | 84.1%
11 | CCSc1nc(Cl)c(C#N)c(-c2ccc(F)cc2)n1 | 102% | 95.2% | 95.4% | 85.8% | 101% | 100% | 92.3% | 50.4% | 48.4% | 3.84% (active) | 88.3% | 90.2% | 97.7% | 97.8% | 99.7% |  | 98% | 91.6% |  | 90%
12 | COc1ccc2c(c1)/C(=C1\S/C(=N/c3nnc(C)s3)NC1=O)C(=O)N2Cc1ccc(Cl)cc1 | 43.4% | 38.8% | 51.6% | 57.7% | 58.4% | 55.3% | -4.96% (active) | 31.7% | 24.6% | 55.7% | 40.3% | 52.2% | 90.5% | 44.7% | 70% |  | 42.2% | 55.1% |  | 42%
13 | CN1CCN(CC#CCOC(=O)CNC(=O)[C@]23CCC(C)(C)C[C@H]2C2=CC[C@@H]4[C@@]5(C)CC[C@H](O)C(C)(C)[C@@H]5CC[C@@]4(C)[C@]2(C)CC3)CC1 | 95.4% | 89.1% | 82.2% | 63% | 109% | 92.5% | 69.4% | 85.6% | 70.7% | 7.96% (active) | 76.8% | 81.3% | 101% | 105% | 86.2% |  | 94.6% | 95.5% | 87.6% | 75.5%
14 | O=C(/C(=C/c1ccc([N+](=O)[O-])cc1)SCc1ccc(Cl)cc1)c1ccc(F)cc1 | 81.3% | 59.7% | 45.9% | 45.8% | 94.7% | 54% | 70.5% | 4.66% (active) |  | 0.569% (active) | -25.6% (active) | 57.8% | 95.4% | 60.9% | 63.9% | 58.4% | 54% | 27.9% | 51% | 36.4%
15 | COc1cc(N=Nc2cc(S(=O)(=O)O)cc3cc(S(=O)(=O)O)cc(O)c23)c(C)cc1N=Nc1c(S(=O)(=O)O)cc2cc(Nc3ccccc3)ccc2c1O | 103% | 107% | 103% | 81.3% | 91.1% | 108% | 108% | 100% |  | 76.5% | 103% | 106% | 111% | 97.8% | 102% | 96.6% | 97.2% | 108% | 110% | 93.4%
